Source: PubChem BioAssay (NCATS)
Values joined by “and” are separate entries in the source; they are usually repeats but may differ in a detail not shown here. Equal values may be shown once. Results filed as inconclusive are left out. Entries that show only a call come without a potency. Values without a mark were called inactive. Active and inactive are the calls of the source. Unless noted, calls come from the whole dose curve; as a rule, active = well fitted curve in the direction sought with a large enough effect; inconclusive = small, poorly fitted or top-dose-only effect, or another doubt; inactive = no such curve, though single readings can be large; an effect the other way counts as inactive or inconclusive.

What was measured:
[1] = target: Cellular tumor antigen p53 (Homo sapiens) (UniProt P04637); experiment: Primary qHTS for small molecule compounds that upregulate eGFP-tagged delta133p53alpha (in N-terminal) cells. (AID 2060322); settings: NCI-H358 eGFP-delta133p53alpha fluorescence, 24 h; activation: hits give high values; note: nearly all actives have a fitted effect of over 75% in size; note: potency is the fitted concentration of half-maximal effect; for activation: series mostly up to about 56 µM
Summary of the method: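 NCI-H358 cells pre-induced 24 h with 10 ng/ml doxycycline to express N-terminal eGFP-delta133p53alpha, then dosed 24 h at 37C without doxycycline; fixed, Hoechst-stained, GFP intensity by laser scanning cytometry, normalized to DMSO (0%) and 57.5 uM 5-azacytidine (100%).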

[2] = target: Cellular tumor antigen p53 (Homo sapiens) (UniProt P04637); experiment: Primary qHTS for small molecule compounds that upregulate eGFP-tagged delta133p53alpha (in C-terminal) cells. (AID 2060324); note: potency is the fitted concentration of half-maximal effect
Summary of the method: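 In this qHTS, GFP-tagged delta133p53alpha levels are measured in fixed NCI-H358 cells after 24 h compound exposure at 37 °C. The cells are pre-induced with 100 ng/ml doxycycline, and signal is normalized to DMSO-treated wells as 0%.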

[3] = target: Aldehyde dehydrogenase, mitochondrial (Homo sapiens) (UniProt P05091); experiment: qHTS for Inhibitors of the Aldehyde Dehydrogenase Family (ALDH2) Validation screens (AID 2061302; active = well fitted inhibition curve with a large enough effect; title and protocol of this record describe different tests)
[4] = target: Aldehyde dehydrogenase, mitochondrial (Homo sapiens) (UniProt P05091); experiment: qHTS for Inhibitors of the Aldehyde Dehydrogenase Family (ALDH2) Primary screen (AID 2061308); note: nearly all actives have a fitted effect of over 55% in size
[5] = target: Retinaldehyde dehydrogenase 3 (Homo sapiens) (UniProt P47895); experiment: qHTS for Inhibitors of the Aldehyde Dehydrogenase Family (ALDH1A3) Validation screen (AID 2061312); note: nearly all actives have a fitted effect of over 45% in size
[6] = target: Retinaldehyde dehydrogenase 3 (Homo sapiens) (UniProt P47895); experiment: qHTS for Inhibitors of the Aldehyde Dehydrogenase Family (ALDH1A3) Primary screen (AID 2061315)
[7] = BET inhibitor-based combinations targeting novel dependencies in MECOM-rearranged (r) AML: SET-2 cell line (AID 2202231); settings: SET-2 AML cells viability, CellTiter-Glo luminescence, 48 h; viability: hits give low values, concentration not given here; note: nearly all actives have a fitted effect of over 35% in size; note: potency is the fitted concentration of half-maximal effect
Summary of the method: (§1)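 Cells were plated at 500 per well and exposed to an 11-point dose series of each drug for 48 hr. Viability was measured by CellTiter-Glo luminescence, normalized to DMSO and empty-well controls, and summarized as AUC and per-cell-line Z-AUC.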

[8] = BET inhibitor-based combinations targeting novel dependencies in MECOM-rearranged (r) AML: OCI-AML3 cell line (AID 2202232); settings: Potency: OCI-AML3 viability; note: nearly all actives have a fitted effect of over 35% in size; note: potency is the fitted concentration of half-maximal effect
Summary of the method: as §1

[9] = BET inhibitor-based combinations targeting novel dependencies in MECOM-rearranged (r) AML: MV-4-11 cell line (AID 2202233); note: nearly all actives have a fitted effect of over 45% in size; note: potency is the fitted concentration of half-maximal effect
Summary of the method: (§2)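 Activity is given as area under the curve and as Z-AUC, mean-centred within each cell line. It comes from 11-point dose curves normalized to DMSO and empty wells. CellTiter-Glo luminescence was read after 48 hr drug exposure of 500 cells/well.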

[10] = BET inhibitor-based combinations targeting novel dependencies in MECOM-rearranged (r) AML: HNT-34 cell line (AID 2202234); note: nearly all actives have a fitted effect of over 35% in size; note: potency is the fitted concentration of half-maximal effect
Summary of the method: as §2

[11] = BET inhibitor-based combinations targeting novel dependencies in MECOM-rearranged (r) AML: UCSD-AML1 cell line (AID 2202235); note: nearly all actives have a fitted effect of over 40% in size; note: potency is the fitted concentration of half-maximal effect
Summary of the method: as §2

[12] = BET inhibitor-based combinations targeting novel dependencies in MECOM-rearranged (r) AML: AML-191 cell line (AID 2202236; note: nearly all actives have a fitted effect of over 35% in size; note: potency is the fitted concentration of half-maximal effect)
Summary of the method: as §1

[13] = BET inhibitor-based combinations targeting novel dependencies in MECOM-rearranged (r) AML: AML-194 cell line (AID 2202237; note: nearly all actives have a fitted effect of over 40% in size; note: potency is the fitted concentration of half-maximal effect)
Summary of the method: as §1

Sequence of Cellular tumor antigen p53 (Homo sapiens) (P04637 whole entry, looked up): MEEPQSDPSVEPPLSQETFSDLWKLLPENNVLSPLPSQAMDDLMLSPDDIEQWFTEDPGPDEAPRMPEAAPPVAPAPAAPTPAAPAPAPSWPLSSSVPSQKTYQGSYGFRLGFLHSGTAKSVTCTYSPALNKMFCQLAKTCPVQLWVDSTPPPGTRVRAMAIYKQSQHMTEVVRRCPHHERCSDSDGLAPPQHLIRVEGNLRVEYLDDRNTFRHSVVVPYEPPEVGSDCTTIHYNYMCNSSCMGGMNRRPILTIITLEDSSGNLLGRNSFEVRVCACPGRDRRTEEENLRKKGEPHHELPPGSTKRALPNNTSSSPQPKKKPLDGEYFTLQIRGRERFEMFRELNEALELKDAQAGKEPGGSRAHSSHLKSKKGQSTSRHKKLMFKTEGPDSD

Q: With NS(=O)(=O)c1ccc(-n2nc(C(F)(F)F)cc2-c2ccc(Cl)cc2)cc1 as the compound, how does the activation [1] read?
A: Its activation is -38.9% and -11.9%.

Q: What about the Potency [2] of the same compound?
A: Its Potency is “inactive”.

Q: What about the Potency [3] of the same compound?
A: The Potency was “inactive”.

Q: What about the Potency [4] of the same compound?
A: The Potency was “inactive”.

Q: And the Potency [5]?
A: The Potency was “inactive”.

Q: What about the Potency [6] of the same compound?
A: Its Potency is “inactive”.

Q: What does the source list for c1cnc2cc3c(cc2n1)C1CNCC3C1?
A: activation [1]: -5.72% and -13.8%; Potency [2]: inactive; Potency [3]: inactive; Potency [4]: inactive; Potency [5]: inactive; Potency [6]: inactive; viability [7]: 106%; Potency [8]: inactive; Potency [9]: inactive; Potency [10]: inactive; Potency [11]: inactive; Potency [12]: inactive; Potency [13]: inactive

Q: With CC(=O)CCCCn1c(=O)c2c(ncn2C)n(C)c1=O as the compound, how does the activation [1] read?
A: Its activation is -15.1% and -0.333% and -11.4%.

Q: What about the Potency [2] of the same compound?
A: Its Potency is “inactive”.

Q: And the Potency [3]?
A: Its Potency is “inactive”.

Q: And the Potency [4]?
A: Its Potency is “inactive”.

Q: What about the Potency [5] of the same compound?
A: The Potency was “inactive”.

Q: What about the Potency [6] of the same compound?
A: The Potency was “inactive”.

Q: Which activation [1] does the source give for CCCCC1C(=O)N(c2ccccc2)N(c2ccccc2)C1=O here?
A: The activation was 10% and 16.7%.

Q: And the Potency [2]?
A: Its Potency is “inactive”.

Q: And the Potency [3]?
A: Its Potency is “inactive”.

Q: What about the Potency [5] of the same compound?
A: Its Potency is “inactive”.

Q: With COc1ccccc1N1CCN(CCN(C(=O)C2CCCCC2)c2ccccn2)CC1 as the compound, how does the activation [1] read?
A: Its activation is -36.9% and -0.333% and -10.7%.

Q: And the Potency [2]?
A: Its Potency is “inactive”.

Q: And the Potency [3]?
A: The Potency was “inactive”.

Q: What about the Potency [4] of the same compound?
A: The Potency was “inactive”.

Q: And the Potency [5]?
A: The Potency was “inactive”.

Q: And the Potency [6]?
A: Its Potency is “inactive”.

Q: And the Potency [8]?
A: The Potency was “inactive”.

Q: What about the Potency [11] of the same compound?
A: Its Potency is “inactive”.

Q: And the Potency [12]?
A: The Potency was “inactive”.

Q: What about the Potency [13] of the same compound?
A: The Potency was “inactive”.

Q: Which results are given for CN(C)CCCC1(c2ccc(F)cc2)OCc2cc(C#N)ccc21 (stereo unspecified)?
A: activation [1]: 2.08% and 5.36% and -45.1%; Potency [2]: inactive; Potency [3]: inactive; Potency [4]: inactive; Potency [5]: inactive; Potency [6]: inactive

Q: For O=C1NC(=O)/C(=C/c2ccc3c(c2)OC(F)(F)O3)S1, which activation [1] is on record?
A: Its activation is -0.772% and -0.477%.

Q: And the Potency [2]?
A: Its Potency is “inactive”.

Q: What about the Potency [3] of the same compound?
A: Its Potency is “inactive”.

Q: What about the Potency [4] of the same compound?
A: Its Potency is “inactive”.

Q: And the Potency [6]?
A: The Potency was “inactive”.

Q: Which Potency [1] does the source give for CCN(CC)CCCC(C)Nc1c2ccc(Cl)cc2nc2ccc(OC)cc12 (stereo unspecified) here?
A: Its Potency is 12.3 µM (active) and 11.7 µM (active).

Q: And the Potency [2]?
A: The Potency was 26.9 µM (active).

Q: What about the Potency [3] of the same compound?
A: Its Potency is “inactive”.

Q: What about the Potency [4] of the same compound?
A: Its Potency is “inactive”.

Q: And the Potency [6]?
A: Its Potency is “inactive”.

Q: And the Potency [7]?
A: The Potency was 7.42 µM (active).

Q: And the Potency [8]?
A: The Potency was 7.42 µM (active).

Q: And the Potency [9]?
A: Its Potency is 2.95 µM (active).

Q: What about the Potency [10] of the same compound?
A: The Potency was 7.42 µM (active).

Q: And the Potency [11]?
A: The Potency was 4.68 µM (active).

Q: What about the Potency [12] of the same compound?
A: Its Potency is 7.42 µM (active).

Q: What about the Potency [13] of the same compound?
A: The Potency was 7.42 µM (active).

Q: Which results are given for c1cnc2c(c1)ccc1cccnc12?
A: activation [1]: -78.4%; Potency [2]: inactive; Potency [3]: inactive; Potency [5]: inactive

Q: Which activation [1] does the source give for N[C@@H](Cn1ccc(=O)c(O)c1)C(=O)O here?
A: Its activation is -3.82% and -8.28%.

Q: What about the Potency [2] of the same compound?
A: The Potency was “inactive”.

Q: And the Potency [3]?
A: Its Potency is “inactive”.

Q: And the activity change, negative = inhibition [4]?
A: Its activity change, negative = inhibition is 3.38% [at 5.59 µM].

Q: What about the Potency [5] of the same compound?
A: The Potency was “inactive”.

Q: And the activity change, negative = inhibition [6]?
A: Its activity change, negative = inhibition is 6.23% [at 5.59 µM].

Q: Which activation [1] does the source give for COc1ccc(CCN(C)CCCC(C#N)(c2cc(OC)c(OC)c(OC)c2)C(C)C)cc1OC (stereo unspecified) here?
A: Its activation is -8.73%.

Q: What about the Potency [2] of the same compound?
A: The Potency was “inactive”.

Q: And the Potency [3]?
A: Its Potency is “inactive”.

Q: And the Potency [5]?
A: Its Potency is “inactive”.

Q: What does the source list for Fc1ccc2[nH]c(CN3CCN(c4ccccn4)CC3)cc2c1?
A: activation [1]: -0.955%; Potency [2]: inactive; Potency [3]: inactive; Potency [4]: inactive; Potency [5]: inactive; Potency [6]: inactive

Q: Which results are given for Cc1nc2sccn2c(=O)c1CCN1CCC(=C(c2ccc(F)cc2)c2ccc(F)cc2)CC1?
A: activation [1]: -20.9% and -40.8%; Potency [2]: inactive; Potency [3]: inactive; Potency [5]: inactive

Q: For CCN(CC)CCNC(=O)c1cc(Cl)c(N)cc1OC, which activation [1] is on record?
A: The activation was -1.69% and -0.477% and 10.5%.

Q: And the Potency [2]?
A: Its Potency is “inactive”.

Q: And the Potency [3]?
A: The Potency was “inactive”.

Q: What about the Potency [4] of the same compound?
A: Its Potency is “inactive”.

Q: What about the Potency [5] of the same compound?
A: Its Potency is “inactive”.

Q: And the Potency [6]?
A: The Potency was “inactive”.

Q: For N[C@H](C(=O)O)[C@H](Cc1ccccc1)C(=O)O, which activation [1] is on record?
A: The activation was 1.24%.

Q: And the Potency [2]?
A: Its Potency is “inactive”.

Q: What about the Potency [3] of the same compound?
A: Its Potency is “inactive”.

Q: What about the Potency [5] of the same compound?
A: The Potency was “inactive”.

Q: What does the source list for Clc1ccc(Cn2c(CN3CCCC3)nc3ccccc32)cc1?
A: activation [1]: -13.4% and 2.33% and -45.4%; Potency [2]: inactive; Potency [3]: inactive; Potency [4]: inactive; Potency [5]: inactive; Potency [6]: inactive; Potency [7]: 20.9 µM (active); Potency [11]: 20.9 µM (active); Potency [12]: 18.6 µM (active); Potency [13]: 20.9 µM (active)

Q: For CC(=O)NC[C@H]1CN(c2ccc(N3CCOCC3)c(F)c2)C(=O)O1, which activation [1] is on record?
A: Its activation is 20.9% and -21.5% and 0.955%.

Q: And the Potency [2]?
A: Its Potency is “inactive”.

Q: And the Potency [3]?
A: The Potency was “inactive”.

Q: And the Potency [4]?
A: Its Potency is “inactive”.

Q: And the Potency [5]?
A: The Potency was “inactive”.

Q: What about the Potency [6] of the same compound?
A: Its Potency is “inactive”.

Q: And the viability [7]?
A: The viability was 105%.

Q: And the Potency [8]?
A: Its Potency is “inactive”.

Q: What about the Potency [9] of the same compound?
A: The Potency was “inactive”.

Q: And the Potency [10]?
A: Its Potency is “inactive”.

Q: And the Potency [11]?
A: Its Potency is “inactive”.

Q: And the Potency [12]?
A: Its Potency is “inactive”.

Q: And the Potency [13]?
A: The Potency was “inactive”.

Q: With COc1cccc(C(=O)NCCN2CCN(c3ccc(Cl)cc3)CC2)c1 as the compound, how does the activation [1] read?
A: Its activation is -34.4%.

Q: What about the Potency [2] of the same compound?
A: The Potency was “inactive”.

Q: What about the Potency [3] of the same compound?
A: The Potency was “inactive”.

Q: What about the Potency [5] of the same compound?
A: Its Potency is “inactive”.

Q: With COC(=O)[C@@H]1[C@H]2C[C@H]3c4[nH]c5ccccc5c4CCN3C[C@@H]2CC[C@@H]1O as the compound, how does the activation [1] read?
A: Its activation is -9.53% and 22.3%.

Q: What about the Potency [2] of the same compound?
A: Its Potency is “inactive”.

Q: And the Potency [3]?
A: The Potency was “inactive”.

Q: What about the Potency [4] of the same compound?
A: The Potency was “inactive”.

Q: What about the Potency [6] of the same compound?
A: Its Potency is “inactive”.

Q: What about the viability [7] of the same compound?
A: Its viability is 106%.

Q: What about the Potency [10] of the same compound?
A: Its Potency is “inactive”.

Q: And the Potency [12]?
A: Its Potency is “inactive”.

Q: And the Potency [13]?
A: The Potency was “inactive”.

Q: With N[C@@H](COP(=O)(O)O)C(=O)O as the compound, how does the activation [1] read?
A: Its activation is -2.51% and -5.8%.

Q: And the Potency [2]?
A: The Potency was “inactive”.

Q: What about the Potency [3] of the same compound?
A: Its Potency is “inactive”.

Q: And the Potency [5]?
A: The Potency was “inactive”.
